Screening results: PubChem BioAssay, The Scripps Research Institute Molecular Screening Center
rCAG binder: molecules binding r(CAG) RNA repeats; r(CAG) RNA repeat, TO-PRO-1 dye displacement fluorescence; inhibition, % at 3 µM; 370,000 tested, 1.3% active; AID 651821;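 active means inhibition above the plate cutoff, the mean of all test compounds on that plate plus 3 SD, cut at about 35% in these data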;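 further: 0% = DMSO alone and 100% = 100 µM mitoxantrone as full dye displacement; higher means more dye released from RNA so lower well fluorescence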
HGIII-sPLA2 inh: Blocks human group III sPLA2 activity | Q9NZ20 | 370,000 tested, 0.56% active | QFRET BODIPY PC-A2 liposome hydrolysis, fluorescence | AID 743126 | inhibition, % at 12.2 µM;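 active means inhibition above mean plus 3 SD of compounds lying within the high and low control bounds, cut at about 19% in these data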;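 further: 0% = median of test compound wells and 100% = no enzyme DMSO wells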
Target sequence (Q9NZ20 whole entry, looked up): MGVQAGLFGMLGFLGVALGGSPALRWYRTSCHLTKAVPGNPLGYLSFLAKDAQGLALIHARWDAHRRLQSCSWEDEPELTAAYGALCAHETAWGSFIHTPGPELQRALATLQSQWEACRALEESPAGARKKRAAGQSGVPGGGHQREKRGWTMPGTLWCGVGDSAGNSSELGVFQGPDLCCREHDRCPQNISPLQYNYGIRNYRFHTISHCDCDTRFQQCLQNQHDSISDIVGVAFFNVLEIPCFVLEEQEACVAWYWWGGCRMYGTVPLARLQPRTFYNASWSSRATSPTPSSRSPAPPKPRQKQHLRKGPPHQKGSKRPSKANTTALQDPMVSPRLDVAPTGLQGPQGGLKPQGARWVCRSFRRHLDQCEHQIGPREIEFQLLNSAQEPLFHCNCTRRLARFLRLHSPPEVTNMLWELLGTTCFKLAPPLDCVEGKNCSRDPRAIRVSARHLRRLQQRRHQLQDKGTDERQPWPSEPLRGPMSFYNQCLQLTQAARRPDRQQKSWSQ
MsrA act: activates bovine MsrA enzyme; purified bovine MsrA, absorbance read-out; activation, % at 10.6 µM; 360,000 tested, 0.3% active; AID 602163; in the data active means activation above about 7.5%;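 further: 0% = vehicle and 100% = reference activator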
MsrA inh: inhibitors of bovine MsrA; inhibition, % at 15.5 µM; purified bovine MsrA, absorbance read-out; 360,000 tested, 0.75% active; AID 651718; in the data active means inhibition above about 4.5%;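 further: 0% = vehicle wells with enzyme and 100% = reference inhibitor wells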
hGIII sPLA2 conf: human GIII-sPLA2 inhibition, confirmation; shares compounds with HGIII-sPLA2 inh; recombinant hGIII-sPLA2, BODIPY PC-A2 QFRET fluorescence; inhibition, % at 12.2 µM; 2,000 tested, 34% active; AID 743280;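 active means mean inhibition across triplicates above the hit cutoff set in the earlier primary screen, cut at about 19% in these data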;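 further: 0% = enzyme with DMSO and 100% = DMSO wells lacking enzyme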
BODIPY interf: 535nm fluorescence interference, HGIII-sPLA2 counter-screen; shares compounds with HGIII-sPLA2 inh; BODIPY FL product fluorescence interference, QFRET; inhibition, % at 12.2 µM; 2,000 tested, 8.5% active; AID 743282;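 active means average inhibition above the solvent-only control mean plus 3 SD, cut at about 6% in these data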;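 further: 0% = DMSO with substrate plus product and 100% = DMSO with substrate alone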
BODIPY interf DR: counter-screen for HGIII-sPLA2 inhibitors: 535nm fluorescence interference, dose response | BODIPY FL product fluorescence interference, cell-free | 240 tested, under 10 active | AID 743455 | IC50, µM | shares compounds with HGIII-sPLA2 inh;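 active means IC50 at or below 10 µM; inactive means IC50 above 10 µM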
* marks the source's active call; other numbers are inactive results; nt = not tested or not shown. In the library only some 2.8% were active in any assay of this set; here they are far more common.

SMILES	rCAG binder	HGIII-sPLA2 inh	MsrA act	MsrA inh	hGIII sPLA2 conf	BODIPY interf	others
O=C(N/N=C/c1cccc(O)c1)c1cc(-c2ccccc2)nc2ccccc12	13.0	-30.2	-2.9	0.7	nt	nt
COc1cc(C(=O)NNC(=S)NC(=O)c2ccc3c(c2)OCO3)cc(OC)c1OC	18.3	24.3*	-2.4	2.4	37.0*	-16.1	BODIPY interf DR=>122
S=c1[nH]nc(Cc2ccc(Cl)cc2)o1	0.2	22.4*	5.2	1.5	7.9	-6.3
C/C(=N\NC(=O)COc1cccc(C)c1)c1ccc2ccccc2c1O	5.7	22.3*	-1.5	0.9	38.8*	6.0*
S=C(NCC1CCCCC1)Nc1ccc(Oc2ccccc2)cc1	3.1	2.8	0.3	0.2	nt	nt
Cc1nc2sc3c(c2c(=O)n1N)CCC3	-6.7	0.4	-1.9	-0.9	nt	nt
COc1ccc(C(=O)NC(=S)NNC(=O)c2ccccc2C)cc1	5.7	24.8*	-8.2	0.6	29.1*	-1.5
COCc1c(C(=O)OCc2nnc(-c3ccc([N+](=O)[O-])cc3)o2)oc2ccccc12	8.2	3.8	-0.6	0.6	nt	nt
CCC(=O)NC(=S)Nc1ccc(-c2nc3ccc(C)cc3s2)cc1	-0.5	19.3*	-2.6	0.0	0.1	-7.5
O=C(Nc1ccccc1C(=O)O)c1cccc(NC(=O)c2ccccc2Cl)c1	34.3	-20.9	-3.8	0.1	nt	nt
COc1cccc2c1NC(C(=O)O)C1CC=CC21 (stereo not drawn)	nt	nt	-2.2	nt	nt	nt
C[C@@H]1CN(C(=O)OC(C)(C)C)CCN1c1ccc(N2CC[C@H](O)C2)c(C#N)c1	1.3	21.5*	nt	1.0	7.6	-12.6
Cc1ccc(NC(=S)NNC(=O)c2nn(C)c(C)c2Cl)cc1	9.9	38.1*	-1.2	-0.1	48.1*	0.5	BODIPY interf DR=>122
CCOC(=O)NC(NC(=S)Nc1ccc(OCC)cc1)C(Cl)(Cl)Cl (stereo not drawn)	0.7	23.9*	-3.3	0.4	9.4	-5.5
C=CCn1c(CSCc2ccc(F)cc2)n[nH]c1=S	-2.5	14.7	2.5	-0.7	nt	nt
CCCCNC(=O)C1CCN(S(=O)(=O)N2CCCCCC2)CC1	-6.9	-0.2	-1.4	-0.9	nt	nt
CCCCNC(=O)CSc1nc2ccc(Nc3nc(N4CCOCC4)nc(N4CCOCC4)n3)cc2s1	-0.5	-8.8	-3.6	-0.5	nt	nt
CC(/C=C/c1ccccc1)=N\NC(=O)c1ccncc1	0.9	-0.6	-4.1	0.9	nt	nt
COCCN1C[C@@H](CO)O[C@@H](n2cnc3c(N4CCCC4)ncnc32)C1	0.5	20.5*	-5.5	0.1	1.1	-2.1
CCCCOc1ccc(S(=O)(=O)NC(=O)C2(C)CCN2C(=O)Cc2cccs2)cc1 (stereo not drawn)	26.8	87.4*	-2.5	-0.5	-10.5	-6.1
Cc1cc(-n2ccnc2)n2c(nc3ccccc32)c1C#N	5.3	-4.8	-4.5	-0.3	nt	nt
CC(=O)N1N=C(c2ccc(C(C)(C)C)cc2)OC1(C)C	-7.9	20.3*	-1.5	0.2	2.5	-17.4
COCCN(C(=O)COC(=O)c1c(NC(C)=O)sc(C)c1C)c1c(N)n(Cc2ccccc2)c(=O)[nH]c1=O	2.0	-1.3	-0.6	0.3	nt	nt
O=C(O)c1ccc(NS(=O)(=O)c2cccc(C(=O)Nc3ccccc3[N+](=O)[O-])c2)cc1	7.0	-0.9	-2.1	1.4	nt	nt
S=C1SC2(CCCCCC2)NC2=C1CCCCC2	3.1	19.4*	-1.9	1.0	24.9*	3.1
SMILES	rCAG binder	HGIII-sPLA2 inh	MsrA act	MsrA inh	hGIII sPLA2 conf	BODIPY interf	others
COCCCn1c(=O)/c(=C/c2ccccc2OC(F)F)s/c1=C(\C#N)C(=O)NCCOC	1.9	1.4	-6.0	1.0	nt	nt
CN(/N=C/c1ccc2c(c1)OCO2)c1ccccc1	0.2	22.6*	-2.6	3.6	41.5*	6.6*
Cn1c2ccc(F)cc2c2ncn(CC3CCCO3)c(=O)c21 (stereo not drawn)	-2.5	20.7*	-1.9	0.6	-0.6	-5.1
NC(=O)C1CC(=O)N(c2ccc(OCc3ccc(Cl)cc3Cl)cc2)C1 (stereo not drawn)	-3.4	8.2	-0.8	-1.1	nt	nt
CCCC(=O)NC(c1ccc(Cl)cc1)c1ccc2cccnc2c1O (stereo not drawn)	6.3	22.2*	-3.5	0.8	24.1*	-4.8
COc1ccc(C(=O)NC(Oc2ccccc2)C(Cl)(Cl)Cl)cc1 (stereo not drawn)	-4.6	21.4*	-12.1	0.7	13.7	-1.1
CCc1ccc2c(c1)C(C)=CC(C)(C)N2	0.1	8.9	1.4	2.3	nt	nt
